Several values for one entry are separate records, joined by “and”; a condition that tells them apart may be missing. Equal values may be shown once. Records with an inconclusive call do not appear. Activity calls are given as the source filed them. How the source made its calls: active means hit-call score of the fitted dose curve at least 0.9, where 1 is the maximum; inconclusive means response in the unintended direction; inactive means score below 0.9.

In general, AC50 refers to the concentration giving half of the maximal activity seen.

Sequence of Cellular tumor antigen p53 (Homo sapiens) (P04637 whole entry, looked up): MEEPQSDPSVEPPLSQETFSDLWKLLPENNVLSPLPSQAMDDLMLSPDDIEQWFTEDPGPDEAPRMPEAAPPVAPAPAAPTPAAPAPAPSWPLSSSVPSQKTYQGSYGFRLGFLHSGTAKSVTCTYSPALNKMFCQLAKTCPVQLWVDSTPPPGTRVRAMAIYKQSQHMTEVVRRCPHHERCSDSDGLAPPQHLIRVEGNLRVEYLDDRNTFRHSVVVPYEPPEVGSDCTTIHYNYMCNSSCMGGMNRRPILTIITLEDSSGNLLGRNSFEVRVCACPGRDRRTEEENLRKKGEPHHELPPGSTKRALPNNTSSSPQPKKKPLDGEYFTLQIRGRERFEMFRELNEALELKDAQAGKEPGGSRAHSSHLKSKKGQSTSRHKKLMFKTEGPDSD

Test system in the first experiment: not listed separately
Put plainly: TOX21_p53_BLA_p2_viability: Viability Assessment in the Tox21 HCT-116 p53 Agonism Beta-lactamase Assay, Phase 2 (AID 2283591).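 Further: compound exposure lasted 16 h at 37 °C; actives lower the ATP signal meaning cytotoxicity.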 In short, it runs like this:
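Cytotoxicity readout: CellTiter-Glo ATP luminescence, 30 min at room temperature, after the beta-lactamase read. Cells were HCT116 exposed 16 h at 37C to compounds pin-transferred at 217-fold dilution from DMSO stocks.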
For the molecule `SCCc1cnccn1`, the outcome was inactive.
Consider `c1ccc2c(c1)ccc1cc3c(ccc4ccccc43)cc12`, for which the outcome was inactive.
In the case of `CC(C)=CCCC(C)C=O` (configuration not stated), the outcome was inactive.
`O=Cc1ccc(CO)o1`: the molecule was classed as inactive.
Still for that read-out and setting: in the case of `C=CCOc1c(Br)cc(Br)cc1Br` it was “inactive”; in that of `CC(CC=O)c1ccccc1` (configuration not stated), “inactive”.
As to `COC(=O)/C=C\C(=O)O`, the call was inactive.
Still for that read-out and setting: with `O=C(O)CCCCCCCCCC(=O)O` the entry was “inactive”.
As to `CC1=Nc2ccc3ccccc3c2C1(C)C`, the molecule was called inactive.
`O=C(Nc1cccc(C(F)(F)F)c1)c1cc(Br)cc(Br)c1O`: the AC50 is 747 nM (active) and 1.12 µM (active).
With `O=C(c1ccccc1)c1ccc(O)c(O)c1O`, the molecule was classed as inactive.
On the same count and under the same terms, with `C=CC(=O)OCCC(=O)O` the entry was “inactive”.
As to `NCCCN1CCN(CCCN)CC1`, the molecule was called inactive.

The next experiment has as its target Cellular tumor antigen p53 (Homo sapiens) (UniProt P04637). Put plainly: TOX21_p53_BLA_p2_ratio: Tox21 HCT-116 p53 Agonism Beta-lactamase Assay, Ratio, Phase 2 (AID 2283592). In short, it runs like this: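 An inducible beta-lactamase reporter in HCT116 cells signals p53 pathway activation. After 16 h chemical exposure at 37C, cells load CCF4-AM substrate for 2 h at room temperature; activity is the cleaved/uncleaved emission ratio relative to DMSO.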
For the molecule `CCCCCCOC(=O)C(C)CC` (configuration not stated), the outcome was inactive.
With `CC(C)CCCCCOC(=O)CCS`, the outcome was inactive.
`SCCc1cnccn1`: the AC50 was 45.1 µM (active).
For the molecule `CNC(=S)N(C)C`, the outcome was inactive.
`C=C(C)c1cccc(C(C)(C)N=C=O)c1`: the result was inactive.
With `CCCCCCCCCCOC(C)=O`, the result was inactive.
Take `OC1OCCOC1O` (configuration not stated): the outcome was inactive.
In the case of `c1ccc2c(c1)ccc1cc3c(ccc4ccccc43)cc12`, the outcome was inactive.
In the case of `CC(=O)OCCC1CCCCC1`, the outcome was inactive.
`CCCCCCC(O)CO` (configuration not stated): the result was inactive.
With `O=Cc1ccc(CO)o1`, the result was inactive.
For the molecule `COc1ccc([C@@H]2CC(=O)c3c(O)cc(O[C@@H]4O[C@H](CO[C@@H]5O[C@@H](C)[C@H](O)[C@@H](O)[C@H]5O)[C@@H](O)[C@H](O)[C@H]4O)cc3O2)cc1OC`, the result was inactive.
Take `CCOc1ccc(N)c([N+](=O)[O-])c1`: the outcome was inactive.
As to `CCC(C)OC(=O)c1ccc(O)cc1` (configuration not stated), the result was inactive.
Still for that read-out and setting: in the case of `O=C1CCCC(=O)O1` it was “inactive”.
`CC(=O)OCC(C)OC(C)=O` (configuration not stated): the outcome was inactive.
On to `O=C(O)CCCCCCCCCC(=O)O`, for which the result was inactive.
In the case of `CC1=Nc2ccc3ccccc3c2C1(C)C`, the outcome was inactive.
With `O=C(Nc1cccc(C(F)(F)F)c1)c1cc(Br)cc(Br)c1O`, the AC50 is 181 nM (active) and 1.14 µM (active).
As for `CCCOC(=O)CCCCC(=O)OCCC`, the result was inactive.
Take `COC(=O)/C=C/C(C)=C\C=C\C(C)=C\C=C\C=C(C)\C=C\C=C(C)\C=C\C(=O)O`: the outcome was inactive.
For `O=C1CC2CC1C1CCCC21` (configuration not stated), the result was inactive.
Same read-out and setting: in the case of `O=C(c1ccccc1)c1ccc(O)c(O)c1O` it was “inactive”.
Regarding `Cc1cccc(OCCOc2cccc(C)c2)c1`, the result was inactive.
Consider `CCC(CC)C(=O)O`, for which the result was inactive.
Take `Cc1cc(C)c(C)c(O)c1`: the outcome was inactive.
Turning to `NC(=O)NNC(N)=O`, the outcome was inactive.
As to `C=CC(=O)OCCC(=O)O`, the outcome was inactive.
On the same count and under the same terms, with `NCCCN1CCN(CCCN)CC1` the entry was “inactive”.

The values above are taken from PubChem BioAssay (EPA / NIEHS).
